# PfHsp90 set2 = reduces growth (ATP signal) of yeast expressing P. falciparum Hsp90 | S. cerevisiae expressing PfHsp90, BacTiter-Glo ATP, 48 h; yeast lacking PDR1 and PDR3 efflux regulators | hit rate 0.32% among 310,000 | inhibition, % at 9.4 µM;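 active = every replicate shows inhibition above about 80%, whatever the replicate mean, limit read from the data; inconclusive = mean inhibition reaches the set limit but some replicate falls short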;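 note: 0% = DMSO neutral controls and 100% = 20 µM radicicol positive controls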
# Glyco luc inh = N-linked glycosylation inhibition; AID 588692; reporter increase, % at 12.5 µM; D54 ERlucT glycosylation luciferase reporter, 24 h; percent of 100 nM tunicamycin response; hit rate 0.23% among 360,000;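 active = mean luciferase reporter signal, scaled so untreated is 0 and the glycosylation-blocking control 100, at or above a set limit in every replicate; inconclusive = mean reaches the limit but not every replicate does; inactive = mean below the limit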;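 note: luciferase carries N-glycosylation sites so blocking glycosylation raises the light; 0% = median of neutral control wells and 100% = median of 100 nM tunicamycin wells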
# Wnt bcat act = activators of Wnt/beta-catenin signaling | AID 743398 | activation, % at 9.35 µM | hit rate 1.2% among 300,000 | Wnt/beta-catenin reporter cell assay, activator, plate reader; in the data active = activation above about 30%, passing the limit was not always enough; inconclusive = no clear call, values can overlap the other calls;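 note: 0% = neutral control wells and 100% = positive control wells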
# MITF act = increases MITF-driven TRPM1 promoter luciferase signal. SK-MEL-5 TRPM1-promoter luciferase, 24 h; % of positive control, neutral wells = 0. activation, % at 12.5 µM. hit rate 0.75% among 300,000;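 active = mean activation of at least 80% with every replicate also reaching 80%; inconclusive = mean reaches 80% but some replicate falls short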;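 note: 0% = neutral control wells and 100% = parthenolide positive control wells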
# TRPM1 prom inh = inhibitors of MITF-driven TRPM1 promoter in melanoma cells | SK-MEL-5 TRPM1 promoter luciferase, 24 h | inhibition, % at 12.5 µM | hit rate 0.83% among 330,000 | AID 488899;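 active = mean inhibition across replicates of 60% or more, whatever share of single replicates reaches that level; inconclusive = some that reach 60%, reason not given; inactive = mean inhibition across replicates below 60%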
# NSD2 inh = blocks human histone methyltransferase NSD2 | O96028 | NSD2 peptide methylation, AlphaScreen, 120 min | inhibition, % at 12.5 µM | hit rate 0.54% among 310,000 | AID 743445; in the data active = inhibition above about 50%
# Target sequence (O96028 whole entry, looked up): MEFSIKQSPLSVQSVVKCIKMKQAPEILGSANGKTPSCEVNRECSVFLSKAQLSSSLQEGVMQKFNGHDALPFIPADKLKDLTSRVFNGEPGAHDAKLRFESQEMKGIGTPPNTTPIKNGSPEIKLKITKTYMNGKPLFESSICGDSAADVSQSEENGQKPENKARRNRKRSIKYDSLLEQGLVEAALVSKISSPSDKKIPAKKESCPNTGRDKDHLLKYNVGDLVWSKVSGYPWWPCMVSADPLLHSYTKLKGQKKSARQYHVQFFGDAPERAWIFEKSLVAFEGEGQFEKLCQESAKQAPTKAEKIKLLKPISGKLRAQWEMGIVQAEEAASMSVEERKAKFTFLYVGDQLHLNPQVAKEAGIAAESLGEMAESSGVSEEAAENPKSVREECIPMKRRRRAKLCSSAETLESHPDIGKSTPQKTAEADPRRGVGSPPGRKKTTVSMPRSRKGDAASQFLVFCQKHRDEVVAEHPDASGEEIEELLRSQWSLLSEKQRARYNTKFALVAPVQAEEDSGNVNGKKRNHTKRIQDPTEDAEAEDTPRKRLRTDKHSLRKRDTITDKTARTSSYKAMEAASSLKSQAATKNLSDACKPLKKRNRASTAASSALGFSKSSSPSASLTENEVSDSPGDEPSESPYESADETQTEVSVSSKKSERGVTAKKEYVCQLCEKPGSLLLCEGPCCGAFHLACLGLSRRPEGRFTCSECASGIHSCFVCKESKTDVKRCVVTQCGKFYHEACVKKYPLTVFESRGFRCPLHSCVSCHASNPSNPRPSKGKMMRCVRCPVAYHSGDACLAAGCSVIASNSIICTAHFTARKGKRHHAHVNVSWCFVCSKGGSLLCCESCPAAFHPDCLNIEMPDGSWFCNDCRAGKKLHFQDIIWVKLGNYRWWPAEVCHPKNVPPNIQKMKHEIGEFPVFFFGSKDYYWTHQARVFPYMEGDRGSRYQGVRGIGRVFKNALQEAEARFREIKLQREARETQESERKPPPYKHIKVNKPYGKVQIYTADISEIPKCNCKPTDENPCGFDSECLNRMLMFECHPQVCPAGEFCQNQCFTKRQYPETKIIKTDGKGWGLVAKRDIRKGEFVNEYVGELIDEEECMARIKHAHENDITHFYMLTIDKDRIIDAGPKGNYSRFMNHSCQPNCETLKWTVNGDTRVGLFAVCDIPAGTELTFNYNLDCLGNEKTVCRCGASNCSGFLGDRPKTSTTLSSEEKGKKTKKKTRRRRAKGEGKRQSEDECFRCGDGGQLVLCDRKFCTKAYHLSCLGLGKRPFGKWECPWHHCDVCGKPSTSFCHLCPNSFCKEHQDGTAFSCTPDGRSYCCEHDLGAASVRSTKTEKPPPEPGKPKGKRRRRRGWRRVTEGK
# * = called active by the depositor; u = inconclusive; x = no result given. Hits are enriched below; roughly 2.9% of the tested compounds scored in any of these assays.
SMILES,PfHsp90 set2,Glyco luc inh,Wnt bcat act,MITF act,TRPM1 prom inh,NSD2 inh
Cc1ccc(-c2nc3n(n2)Cc2ccccc2-3)cc1,9.6,x,x,-46.0,48.2,-3.8
O=C(CCl)N1c2ccccc2CCc2ccccc21,-3.7,12.8,-1.4,-74.5,75.2*,5.2
Cc1cccc(NC(=S)N/N=C/c2ccc([N+](=O)[O-])s2)c1,100.1*,-9.0,x,-50.5,51.2,12.4
c1ccc(OCC2CCNCC2)nc1,3.7,1.6,-1.1,5.3,-7.3,1.4
C=CCNC(=O)NCC1CCN(Cc2ccc(OC)cc2)CC1,x,x,x,x,x,15.4
NC(=O)c1oc2ccccc2c1NC(=O)c1ccc(F)cc1,-12.5,3.4,1.2,x,x,x
O=C(Cn1cc(/C=C\[N+](=O)[O-])c2ccccc21)Nc1ccccc1,3.7,13.6,1.1,-90.4,91.1*,x
O=C(Nc1ccc2c(c1)OCCO2)c1cccc(S(=O)(=O)N2CCOCC2)c1,x,-0.2,45.1*,54.7,-51.6,0.3
Cc1cccc(NC(=O)CNC(=O)Cn2ncc(Cl)c(Cl)c2=O)c1C,0.2,8.3,x,-84.6,84.7*,0.0
Cc1ccc(C)c(NC(=O)c2cc3ccccn3n2)c1,-3.0,-2.2,50.4*,45.3,-37.2,x
Cc1cccc(NC(=O)N2CCC(N(C)CCC(C)C)CC2)c1,x,x,x,x,x,9.3
Cc1cc(NC(=O)Nc2ccc(C)c(C)c2)no1,3.2,-3.0,31.6*,61.2,-49.1,-0.9
CCC(c1nnnn1-c1ccc2c(c1)OCCO2)N1CCN(C/C=C/c2ccccc2)CC1 (stereo not given),x,0.2,-2.2,x,x,x
CC(C)c1ccc(NC(=O)c2cccc(Br)c2)cc1,-1.0,-10.1,55.9*,70.8,-69.7,x
Nc1c(N(CCO)C(=O)COc2ccc(Cl)cc2)c(=O)[nH]c(=O)n1Cc1ccccc1,4.4,-1.6,-2.1,-1.5,2.0,0.4
CN(N=Nc1nc[nH]c1C(N)=O)C1CCCCC1,x,-3.4,x,x,x,x
COc1cccc(C(=O)NC2CC3CCCC(C2)N3CC(=O)Nc2ccccc2C(F)(F)F)c1 (stereo not given),-17.7,0.4,0.1,-22.3,25.6,-1.5
COc1ccccc1-c1cccc([C@@H]2C[C@H]3[C@H](CON3C)CN2C(C)=O)c1,14.1,2.7,-1.0,10.4,-7.8,x
O=C(NCc1ccco1)C1CCCN(S(=O)(=O)c2ccccc2F)C1 (stereo not given),x,x,x,x,x,-3.4
CCOC(=O)c1ccc(Nc2cnc3ccccc3n2)cc1,x,1.2,34.0*,u,-92.6,-2.3
COC1C(CO)OC(n2c3c(Cl)cccc3c3c4c(c5c6cccc(Cl)c6[nH]c5c32)C(=O)NC4=O)C(O)C1O (stereo not given),-19.2,0.6,10.4,-85.6,85.8*,x
O=c1c(Br)ccc(Br)cc1Br,119.9*,-19.6,-6.3,-101.7,101.9*,x
O=C(/C=C\c1ccc(-c2ccccc2)o1)c1ccccc1,6.1,10.6,36.9*,33.0,-32.7,0.1
CC(=O)O[C@@H]1C=C[C@@H](C#Cc2ccc(C(C)(C)C)cc2)O[C@@H]1COC(=O)NC(C)C,x,x,6.3,x,x,x
Cc1ccc(Sc2c([N+](=O)[O-])c(=O)n(C)c3ccccc23)cc1,-2.2,17.1,32.3*,x,20.7,-1.7
SMILES,PfHsp90 set2,Glyco luc inh,Wnt bcat act,MITF act,TRPM1 prom inh,NSD2 inh
O=C(N/N=C/c1ccccc1)c1[nH]c2ccc(Br)cc2c1-c1ccccc1,-11.7,0.2,-11.6,-71.3,74.4*,0.9
CCN(CC)c1ccc(-c2nn3c(-c4ccccc4Cl)nnc3s2)cc1,x,x,x,x,x,-24.1
COc1ccc2c(c1)Sc1ccc(Cl)cc1N2,x,x,x,x,x,2.3
Cc1cc(NCc2ccccn2)n2ncc(-c3ccc(Cl)cc3)c2n1,-6.2,-1.2,u,x,-69.5,-4.3
COc1ccc2nc(N3CCCCC3)c(/C=C3\SC(=S)NC3=O)cc2c1,13.0,0.0,4.2,x,9.5,x
O=C(Nc1nc(-c2ccc3c(c2)OCCO3)cs1)C1CCCC1,-18.7,-9.2,43.7*,144.0*,-135.4,36.2
COC(=O)C1CCN(C(=O)c2ccc3nccnc3c2)CC1,-3.4,2.8,0.0,-1.3,1.9,-0.5
Cc1c(C(=O)Nc2ccccc2)csc1-c1ccccc1,-10.8,-10.6,59.2*,107.3*,-107.2,-1.0
CCCCS(=O)(=O)N1C2=NC(C(=O)OCC)=C(C(=O)OCC)C3N(Cc4ccc(Br)cc4)c4ccccc4[C@]23C[C@H]1C(=O)OC (stereo not given in full),x,x,-9.2,x,x,x
CC(NC(=O)C12CC3CC(CC(C3)C1)C2)C(=O)NN=Cc1ccc([N+](=O)[O-])o1 (stereo not given),15.6,19.5,1.7,-60.6,62.1*,5.2
O=C(CSc1nnc(COc2ccccc2)n1Cc1ccco1)Nc1ccc2c(c1)OCO2,x,x,x,x,x,0.4
C=CCSc1nc2c(cnn2-c2ccccc2)c(=O)n1N,x,-9.3,56.1*,x,x,-0.8
CCOc1ccc2oc(C(=O)Nc3nccs3)c(C)c2c1,-28.3,-10.4,69.1*,30.4,-27.0,-1.3
CCC(=O)N(C1=C(NC(C)C)C(=O)c2ccccc2C1=O)C(C)C,-24.9,6.6,2.5,-24.9,27.1,69.7*
O=C(Nc1ccc(C(F)(F)F)cc1)c1ccccc1,8.3,-3.5,21.2,99.5*,-93.8,x
CCOC(=O)C(=NC(C)C)NNc1cc(Cl)ccc1Cl,6.1,0.4,39.8*,-8.6,4.7,1.9
COC(=O)C1=C(C)N(C)C(=NCC2CC2)NC1c1ccc(Cl)cc1 (stereo not given),x,x,-4.2,x,x,x
COc1ccc(C(=O)Nc2cc(C)on2)cc1OC,-3.9,1.7,0.1,13.8,-16.2,5.4
CN(C)/C=C1\C(=O)ON=C1c1ccccc1,-11.6,3.3,0.7,3.6,-0.3,0.1
COC(=O)[C@]12C[C@H](CC(=O)NCc3ccc(C)o3)C(=O)N(Cc3ccccc3)C1=C[C@H](C1CCCC1)O[C@@H]2C,x,x,-0.8,x,x,x
Cc1sc(NC(=O)c2ccco2)c(C(c2cccnc2)N2CCC(C)CC2)c1C (stereo not given),91.6*,-9.9,2.3,-30.5,20.7,x
Cc1cc(C)c2c(N=NN3CCCCC3)[nH]nc2n1,109.7*,-1.8,3.5,9.2,-12.0,17.4
CCC[C@H]1[C@@H](NCc2ccccc2)CC[C@@]23CCCN2C(=O)CCC[C@@H]13,x,x,x,x,x,-2.2
Cc1cccc([C@@H]2[C@@H]3C(=O)N(Cc4ccccc4)C(=O)[C@@H]3[C@]3(Cc4ccccc4)C(=O)N(c4cccc(F)c4)C(=O)N23)c1,9.7,33.5*,-3.5,-8.1,4.8,x
NC(=O)c1ccccc1NC(=O)/C=C/c1ccccc1,0.1,-3.4,73.7*,26.0,-27.0,16.1
COCC(=O)Nc1c(C(=O)Nc2cccc(OC)c2)oc2ccccc12,x,-1.8,u,97.4*,-102.4,2.6
CCN1c2ccccc2NC2N=C(OC)C(c3ccccc3)C21 (stereo not given),x,-8.4,x,-87.0,87.0*,13.0
